The supplement of paper PMC11732987, “Enantioselective OTUD7B fragment discovery through chemoproteomics screening and high-throughput optimisation” (Communications Chemistry, 2025)

Legend:
Assay in all cases: log2 ratio of Biotin-Ahx-Ub-VS probe labelling (fragment/DMSO); higher = less target engagement (more negative = stronger competition), active = hit call of the paper (q ≤ 0.05, log2 ratio ≤ -1)
Conditions in all cases: compound concentration: 200 uM; treatment time: 3 h
USP42 = biological target: T1, USP42 (UniProt Q9H9J4)
T1 sequence (whole entry): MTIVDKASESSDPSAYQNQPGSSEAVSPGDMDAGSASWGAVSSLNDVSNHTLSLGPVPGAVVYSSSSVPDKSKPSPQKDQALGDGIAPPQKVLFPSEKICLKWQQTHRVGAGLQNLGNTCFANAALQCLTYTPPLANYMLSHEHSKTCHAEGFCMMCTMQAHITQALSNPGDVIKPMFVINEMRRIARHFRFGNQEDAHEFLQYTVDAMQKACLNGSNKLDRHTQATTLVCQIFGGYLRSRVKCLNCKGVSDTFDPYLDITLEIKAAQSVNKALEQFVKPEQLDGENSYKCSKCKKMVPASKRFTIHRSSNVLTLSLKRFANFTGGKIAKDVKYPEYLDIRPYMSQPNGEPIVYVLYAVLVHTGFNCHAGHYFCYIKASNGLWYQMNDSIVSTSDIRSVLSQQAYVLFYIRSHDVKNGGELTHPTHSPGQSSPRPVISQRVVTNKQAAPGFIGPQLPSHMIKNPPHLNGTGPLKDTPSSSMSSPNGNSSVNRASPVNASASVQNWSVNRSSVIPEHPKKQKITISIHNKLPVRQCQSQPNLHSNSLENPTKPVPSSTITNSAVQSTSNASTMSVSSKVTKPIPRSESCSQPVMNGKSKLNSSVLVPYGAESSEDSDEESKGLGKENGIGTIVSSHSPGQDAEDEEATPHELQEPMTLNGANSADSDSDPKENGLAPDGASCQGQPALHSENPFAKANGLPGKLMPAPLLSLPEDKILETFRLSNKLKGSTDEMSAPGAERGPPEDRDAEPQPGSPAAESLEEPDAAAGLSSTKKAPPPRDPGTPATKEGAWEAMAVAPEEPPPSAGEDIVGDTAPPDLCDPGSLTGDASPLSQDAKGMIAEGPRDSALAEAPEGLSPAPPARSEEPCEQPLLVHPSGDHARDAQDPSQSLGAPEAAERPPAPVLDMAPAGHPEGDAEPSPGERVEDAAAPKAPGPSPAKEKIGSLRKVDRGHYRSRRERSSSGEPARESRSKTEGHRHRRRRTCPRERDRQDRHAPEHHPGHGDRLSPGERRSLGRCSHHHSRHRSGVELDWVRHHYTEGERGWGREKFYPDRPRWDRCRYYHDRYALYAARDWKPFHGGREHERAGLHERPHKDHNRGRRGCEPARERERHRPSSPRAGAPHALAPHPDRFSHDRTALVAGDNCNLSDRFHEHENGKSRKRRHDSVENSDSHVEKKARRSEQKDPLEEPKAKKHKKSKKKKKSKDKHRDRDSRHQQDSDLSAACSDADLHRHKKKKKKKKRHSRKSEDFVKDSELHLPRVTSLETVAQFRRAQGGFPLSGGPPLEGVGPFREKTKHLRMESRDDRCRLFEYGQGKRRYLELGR
In short: (§1)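 HEK293T lysate (495 µg per sample, in Tris/CHAPS/IGEPAL buffer with protease inhibitors) was exposed in triplicate for 3 h to fragment at 200 µM or to vehicle, then to Biotin-Ahx-Ub-VS at 0.5 µM final for 1 h. Labelled DUBs were enriched on NeutrAvidin, digested with LysC and trypsin, and analysed by diaPASEF LC-MS/MS. Spectronaut label-free quantities were normalised to the global median, and values are average log2 ratios of fragment over vehicle from an unpaired t-test. Only proteins with ≥2 unique peptides were used.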

USP46 = USP46 (UniProt P62068)
In short: as §1

USP47 = biological target: T2, USP47 (UniProt Q96K76)
T2 sequence (whole entry): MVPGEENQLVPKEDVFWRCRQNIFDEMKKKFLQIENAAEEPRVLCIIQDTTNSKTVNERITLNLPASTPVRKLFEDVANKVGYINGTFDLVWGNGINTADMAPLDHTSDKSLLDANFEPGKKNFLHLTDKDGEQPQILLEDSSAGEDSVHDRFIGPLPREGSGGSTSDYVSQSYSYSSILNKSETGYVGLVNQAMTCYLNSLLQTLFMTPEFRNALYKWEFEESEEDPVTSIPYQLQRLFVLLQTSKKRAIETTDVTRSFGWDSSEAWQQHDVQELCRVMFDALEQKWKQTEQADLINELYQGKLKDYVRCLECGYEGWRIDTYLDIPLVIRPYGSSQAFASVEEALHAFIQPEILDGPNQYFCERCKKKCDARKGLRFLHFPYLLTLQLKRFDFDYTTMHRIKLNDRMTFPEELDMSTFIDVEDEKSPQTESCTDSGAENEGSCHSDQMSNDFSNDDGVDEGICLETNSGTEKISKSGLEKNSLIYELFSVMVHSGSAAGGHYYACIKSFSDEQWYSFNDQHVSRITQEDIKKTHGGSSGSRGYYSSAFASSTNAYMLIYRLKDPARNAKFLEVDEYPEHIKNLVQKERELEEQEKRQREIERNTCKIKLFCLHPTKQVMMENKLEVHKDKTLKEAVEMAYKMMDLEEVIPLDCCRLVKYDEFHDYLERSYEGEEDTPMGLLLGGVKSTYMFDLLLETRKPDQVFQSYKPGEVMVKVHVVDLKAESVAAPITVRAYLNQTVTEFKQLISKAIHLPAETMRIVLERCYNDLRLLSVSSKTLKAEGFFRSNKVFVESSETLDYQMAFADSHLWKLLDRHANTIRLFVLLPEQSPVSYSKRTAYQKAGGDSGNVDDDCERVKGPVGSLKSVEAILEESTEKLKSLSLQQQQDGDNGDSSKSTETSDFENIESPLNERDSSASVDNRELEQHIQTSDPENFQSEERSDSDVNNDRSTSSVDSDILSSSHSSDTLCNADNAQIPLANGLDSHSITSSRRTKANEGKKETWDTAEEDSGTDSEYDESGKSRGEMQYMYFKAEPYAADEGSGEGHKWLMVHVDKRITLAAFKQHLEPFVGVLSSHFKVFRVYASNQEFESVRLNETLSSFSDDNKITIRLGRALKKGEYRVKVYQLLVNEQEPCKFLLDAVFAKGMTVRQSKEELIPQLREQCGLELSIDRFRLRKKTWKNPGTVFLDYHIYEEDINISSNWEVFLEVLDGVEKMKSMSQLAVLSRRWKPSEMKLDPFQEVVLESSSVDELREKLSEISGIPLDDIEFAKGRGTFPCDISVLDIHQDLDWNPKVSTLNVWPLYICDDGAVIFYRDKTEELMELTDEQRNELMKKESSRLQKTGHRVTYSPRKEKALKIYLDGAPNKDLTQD
In short: as §1

USP48 = biological target: T3, USP48 (UniProt Q86UV5)
T3 sequence (whole entry): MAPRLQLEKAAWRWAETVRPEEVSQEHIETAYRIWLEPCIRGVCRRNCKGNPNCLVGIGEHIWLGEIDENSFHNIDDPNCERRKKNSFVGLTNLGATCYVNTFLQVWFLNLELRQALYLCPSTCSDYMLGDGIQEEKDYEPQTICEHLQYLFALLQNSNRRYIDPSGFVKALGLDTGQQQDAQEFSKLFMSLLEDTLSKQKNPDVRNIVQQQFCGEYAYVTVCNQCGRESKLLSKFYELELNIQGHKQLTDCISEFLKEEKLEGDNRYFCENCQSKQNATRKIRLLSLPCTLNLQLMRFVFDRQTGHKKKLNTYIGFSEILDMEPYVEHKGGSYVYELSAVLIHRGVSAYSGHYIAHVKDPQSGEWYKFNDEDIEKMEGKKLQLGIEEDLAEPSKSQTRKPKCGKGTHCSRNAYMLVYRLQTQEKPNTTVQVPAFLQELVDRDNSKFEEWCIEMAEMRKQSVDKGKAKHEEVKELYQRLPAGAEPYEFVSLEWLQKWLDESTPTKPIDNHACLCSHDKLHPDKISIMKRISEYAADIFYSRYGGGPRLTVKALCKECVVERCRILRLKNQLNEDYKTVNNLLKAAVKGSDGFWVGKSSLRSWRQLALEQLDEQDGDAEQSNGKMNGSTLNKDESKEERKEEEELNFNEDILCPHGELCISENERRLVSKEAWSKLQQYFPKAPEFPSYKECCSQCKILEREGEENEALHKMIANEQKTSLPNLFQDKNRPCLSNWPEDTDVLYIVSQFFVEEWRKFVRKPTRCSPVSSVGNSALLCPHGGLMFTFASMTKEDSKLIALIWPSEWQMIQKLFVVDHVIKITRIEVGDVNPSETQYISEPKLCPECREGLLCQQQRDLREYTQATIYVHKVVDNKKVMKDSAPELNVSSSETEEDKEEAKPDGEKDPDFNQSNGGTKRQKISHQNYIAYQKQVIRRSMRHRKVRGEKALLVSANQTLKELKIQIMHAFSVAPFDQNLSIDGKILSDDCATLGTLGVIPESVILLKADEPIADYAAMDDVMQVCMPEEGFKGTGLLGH
In short: as §1

USP5 = biological target: T4, USP5 (UniProt P45974)
T4 sequence (whole entry): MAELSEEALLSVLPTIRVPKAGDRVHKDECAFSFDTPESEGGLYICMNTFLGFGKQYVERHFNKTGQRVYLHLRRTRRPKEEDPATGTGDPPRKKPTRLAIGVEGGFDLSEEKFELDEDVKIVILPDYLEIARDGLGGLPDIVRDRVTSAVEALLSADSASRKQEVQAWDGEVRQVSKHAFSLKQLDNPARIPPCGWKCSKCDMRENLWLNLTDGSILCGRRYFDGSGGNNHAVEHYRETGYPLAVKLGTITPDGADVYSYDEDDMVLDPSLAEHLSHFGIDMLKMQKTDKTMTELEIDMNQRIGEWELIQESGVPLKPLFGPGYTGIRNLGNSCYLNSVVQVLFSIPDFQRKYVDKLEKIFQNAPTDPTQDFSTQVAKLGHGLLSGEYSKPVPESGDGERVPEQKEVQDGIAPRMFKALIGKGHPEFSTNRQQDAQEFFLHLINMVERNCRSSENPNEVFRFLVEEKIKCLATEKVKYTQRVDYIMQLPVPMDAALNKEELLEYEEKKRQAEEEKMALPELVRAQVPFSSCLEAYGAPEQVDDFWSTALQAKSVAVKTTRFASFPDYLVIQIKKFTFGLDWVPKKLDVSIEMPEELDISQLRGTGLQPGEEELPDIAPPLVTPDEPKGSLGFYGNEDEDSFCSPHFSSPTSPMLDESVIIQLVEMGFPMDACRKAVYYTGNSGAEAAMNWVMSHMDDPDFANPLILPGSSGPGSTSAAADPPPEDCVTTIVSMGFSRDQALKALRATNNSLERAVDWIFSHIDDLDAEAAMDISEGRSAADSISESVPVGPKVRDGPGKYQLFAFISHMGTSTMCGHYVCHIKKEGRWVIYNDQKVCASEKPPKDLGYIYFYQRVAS
In short: as §1

USP54 = USP54 (UniProt Q70EL1)
In short: as §1

USP7 = USP7 (UniProt Q93009)
In short: as §1

USP8 = biological target: T5, USP8 (UniProt P40818)
T5 sequence (whole entry): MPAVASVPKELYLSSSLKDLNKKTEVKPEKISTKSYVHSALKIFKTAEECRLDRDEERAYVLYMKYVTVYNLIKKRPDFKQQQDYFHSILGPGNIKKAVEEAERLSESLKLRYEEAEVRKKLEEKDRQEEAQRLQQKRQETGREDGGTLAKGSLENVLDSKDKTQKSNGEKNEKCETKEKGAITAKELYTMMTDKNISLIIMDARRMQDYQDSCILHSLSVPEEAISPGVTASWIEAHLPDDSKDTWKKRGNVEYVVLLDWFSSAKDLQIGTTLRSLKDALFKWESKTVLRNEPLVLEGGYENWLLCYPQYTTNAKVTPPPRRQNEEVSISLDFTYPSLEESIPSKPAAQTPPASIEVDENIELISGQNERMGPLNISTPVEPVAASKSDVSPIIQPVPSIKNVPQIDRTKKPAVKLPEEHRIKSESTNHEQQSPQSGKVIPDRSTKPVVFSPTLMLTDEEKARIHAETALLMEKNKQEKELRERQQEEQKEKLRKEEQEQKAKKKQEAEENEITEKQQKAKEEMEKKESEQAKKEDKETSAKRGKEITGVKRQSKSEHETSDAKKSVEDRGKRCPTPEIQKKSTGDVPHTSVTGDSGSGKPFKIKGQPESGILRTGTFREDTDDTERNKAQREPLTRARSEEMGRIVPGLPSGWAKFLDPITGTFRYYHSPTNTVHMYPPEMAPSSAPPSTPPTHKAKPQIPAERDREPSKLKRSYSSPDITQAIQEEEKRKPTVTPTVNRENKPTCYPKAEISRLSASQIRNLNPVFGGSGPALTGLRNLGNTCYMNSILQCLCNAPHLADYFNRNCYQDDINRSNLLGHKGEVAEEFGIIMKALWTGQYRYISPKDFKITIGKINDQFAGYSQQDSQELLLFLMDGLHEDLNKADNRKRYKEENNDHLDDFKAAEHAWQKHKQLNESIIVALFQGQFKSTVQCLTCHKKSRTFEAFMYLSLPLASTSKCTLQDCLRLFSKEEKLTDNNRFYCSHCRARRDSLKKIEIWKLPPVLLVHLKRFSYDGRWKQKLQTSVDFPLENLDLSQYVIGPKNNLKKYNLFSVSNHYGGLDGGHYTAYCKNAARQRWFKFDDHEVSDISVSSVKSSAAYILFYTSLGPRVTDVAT
In short: as §1

Measured: log2 ratio of Biotin-Ahx-Ub-VS probe labelling

USP7, sequence (Q93009 whole entry, looked up): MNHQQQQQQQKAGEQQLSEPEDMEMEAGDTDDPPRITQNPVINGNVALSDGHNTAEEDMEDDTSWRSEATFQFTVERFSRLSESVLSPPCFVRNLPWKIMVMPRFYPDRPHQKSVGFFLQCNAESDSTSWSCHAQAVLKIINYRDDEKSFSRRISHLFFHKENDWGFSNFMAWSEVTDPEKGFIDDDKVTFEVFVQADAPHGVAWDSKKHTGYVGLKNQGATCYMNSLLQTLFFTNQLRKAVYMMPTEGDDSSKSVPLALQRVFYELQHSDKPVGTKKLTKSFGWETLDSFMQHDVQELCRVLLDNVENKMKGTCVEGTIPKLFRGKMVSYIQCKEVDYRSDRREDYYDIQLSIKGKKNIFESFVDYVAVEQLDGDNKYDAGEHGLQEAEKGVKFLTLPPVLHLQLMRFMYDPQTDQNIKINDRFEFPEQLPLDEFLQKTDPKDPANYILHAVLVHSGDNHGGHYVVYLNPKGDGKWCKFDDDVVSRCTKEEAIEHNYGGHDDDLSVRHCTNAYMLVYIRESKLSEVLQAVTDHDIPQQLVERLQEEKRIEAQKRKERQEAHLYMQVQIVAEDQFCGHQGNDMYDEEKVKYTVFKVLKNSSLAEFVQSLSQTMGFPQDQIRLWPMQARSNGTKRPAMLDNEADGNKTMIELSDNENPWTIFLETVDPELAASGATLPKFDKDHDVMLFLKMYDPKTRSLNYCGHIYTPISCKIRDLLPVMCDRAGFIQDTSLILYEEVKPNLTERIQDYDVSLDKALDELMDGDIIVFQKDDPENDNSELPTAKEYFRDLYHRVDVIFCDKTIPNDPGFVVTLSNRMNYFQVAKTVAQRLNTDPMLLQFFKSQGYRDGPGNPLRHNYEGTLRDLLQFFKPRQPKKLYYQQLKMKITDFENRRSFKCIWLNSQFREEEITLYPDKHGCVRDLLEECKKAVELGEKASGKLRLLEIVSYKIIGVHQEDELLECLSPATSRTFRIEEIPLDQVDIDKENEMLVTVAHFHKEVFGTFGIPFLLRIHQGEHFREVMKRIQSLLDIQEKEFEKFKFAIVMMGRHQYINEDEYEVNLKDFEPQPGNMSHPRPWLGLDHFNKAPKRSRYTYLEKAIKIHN
USP54, sequence (Q70EL1 whole entry): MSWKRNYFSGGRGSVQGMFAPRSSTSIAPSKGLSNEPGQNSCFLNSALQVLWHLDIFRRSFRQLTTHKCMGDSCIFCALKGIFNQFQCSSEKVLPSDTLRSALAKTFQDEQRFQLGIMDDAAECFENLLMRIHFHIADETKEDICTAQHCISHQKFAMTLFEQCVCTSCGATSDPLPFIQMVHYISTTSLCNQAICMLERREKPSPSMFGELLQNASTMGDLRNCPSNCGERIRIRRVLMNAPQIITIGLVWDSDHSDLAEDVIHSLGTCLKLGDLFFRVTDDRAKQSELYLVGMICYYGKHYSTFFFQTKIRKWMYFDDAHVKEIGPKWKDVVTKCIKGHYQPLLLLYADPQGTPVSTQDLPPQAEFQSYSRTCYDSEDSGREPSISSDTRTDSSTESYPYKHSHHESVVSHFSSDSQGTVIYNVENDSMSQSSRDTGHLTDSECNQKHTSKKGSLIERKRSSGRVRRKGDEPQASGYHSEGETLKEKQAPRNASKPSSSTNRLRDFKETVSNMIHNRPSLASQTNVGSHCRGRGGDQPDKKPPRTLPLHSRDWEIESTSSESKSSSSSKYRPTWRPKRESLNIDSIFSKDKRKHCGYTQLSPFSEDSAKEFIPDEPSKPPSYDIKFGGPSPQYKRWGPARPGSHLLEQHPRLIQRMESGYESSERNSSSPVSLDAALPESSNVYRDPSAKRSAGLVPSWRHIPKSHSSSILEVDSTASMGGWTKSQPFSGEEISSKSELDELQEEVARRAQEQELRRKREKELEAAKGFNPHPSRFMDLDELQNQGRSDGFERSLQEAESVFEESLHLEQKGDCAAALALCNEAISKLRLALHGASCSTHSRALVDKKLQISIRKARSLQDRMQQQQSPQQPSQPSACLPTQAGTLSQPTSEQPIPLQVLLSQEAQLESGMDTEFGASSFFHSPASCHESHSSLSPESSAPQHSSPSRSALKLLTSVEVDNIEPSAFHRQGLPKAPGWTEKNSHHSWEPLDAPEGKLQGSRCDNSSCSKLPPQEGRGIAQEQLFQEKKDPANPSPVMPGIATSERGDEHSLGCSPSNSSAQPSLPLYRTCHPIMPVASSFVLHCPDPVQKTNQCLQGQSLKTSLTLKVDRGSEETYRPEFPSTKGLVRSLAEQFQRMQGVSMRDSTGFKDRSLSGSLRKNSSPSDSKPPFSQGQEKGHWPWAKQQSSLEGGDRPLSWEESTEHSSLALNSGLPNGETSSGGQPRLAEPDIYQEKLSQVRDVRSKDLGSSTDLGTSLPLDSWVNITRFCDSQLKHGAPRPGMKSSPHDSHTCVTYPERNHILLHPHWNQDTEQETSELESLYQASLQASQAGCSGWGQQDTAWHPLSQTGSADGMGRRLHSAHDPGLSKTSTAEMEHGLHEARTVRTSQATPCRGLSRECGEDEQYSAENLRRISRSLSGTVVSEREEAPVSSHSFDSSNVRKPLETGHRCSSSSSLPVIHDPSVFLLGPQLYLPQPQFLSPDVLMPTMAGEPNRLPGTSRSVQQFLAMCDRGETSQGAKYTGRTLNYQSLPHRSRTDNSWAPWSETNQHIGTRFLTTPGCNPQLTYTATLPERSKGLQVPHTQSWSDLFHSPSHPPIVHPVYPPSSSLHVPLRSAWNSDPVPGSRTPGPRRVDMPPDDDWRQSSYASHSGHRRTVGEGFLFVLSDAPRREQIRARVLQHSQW
USP46, sequence (P62068 whole entry): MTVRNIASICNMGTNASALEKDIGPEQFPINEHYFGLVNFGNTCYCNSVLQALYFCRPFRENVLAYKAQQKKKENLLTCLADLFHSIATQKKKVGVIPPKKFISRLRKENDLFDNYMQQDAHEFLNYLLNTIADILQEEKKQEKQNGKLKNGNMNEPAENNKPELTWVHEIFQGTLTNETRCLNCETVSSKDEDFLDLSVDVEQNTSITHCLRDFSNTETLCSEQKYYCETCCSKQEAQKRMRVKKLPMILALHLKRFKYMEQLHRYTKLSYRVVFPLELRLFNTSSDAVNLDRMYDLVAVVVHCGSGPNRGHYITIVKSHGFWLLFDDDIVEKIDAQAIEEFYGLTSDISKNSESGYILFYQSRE

O=C(CCl)N(C1=CCCCC1)C1CC1
inactive: USP42 0.331 | USP46 -0.1 | USP47 -0.571 | USP48 -0.64 | USP5 0.124 | USP54 0.551 | USP7 -0.612 | USP8 -0.00831
